The text below walks through data of PubChem BioAssay (Tox21).

Results filed as inconclusive are left out. The source made the active and inactive calls. Calls come from the whole dose curve; as a rule, active = well fitted inhibition curve with a large enough effect in the repeat runs; inconclusive = weak or mixed curves; inactive = no such curve, though single readings can be large or run the other way.
Potency is the fitted concentration of half-maximal effect.

Chain of Cytochrome P450 2C9 (Homo sapiens) (P11712 whole entry, looked up): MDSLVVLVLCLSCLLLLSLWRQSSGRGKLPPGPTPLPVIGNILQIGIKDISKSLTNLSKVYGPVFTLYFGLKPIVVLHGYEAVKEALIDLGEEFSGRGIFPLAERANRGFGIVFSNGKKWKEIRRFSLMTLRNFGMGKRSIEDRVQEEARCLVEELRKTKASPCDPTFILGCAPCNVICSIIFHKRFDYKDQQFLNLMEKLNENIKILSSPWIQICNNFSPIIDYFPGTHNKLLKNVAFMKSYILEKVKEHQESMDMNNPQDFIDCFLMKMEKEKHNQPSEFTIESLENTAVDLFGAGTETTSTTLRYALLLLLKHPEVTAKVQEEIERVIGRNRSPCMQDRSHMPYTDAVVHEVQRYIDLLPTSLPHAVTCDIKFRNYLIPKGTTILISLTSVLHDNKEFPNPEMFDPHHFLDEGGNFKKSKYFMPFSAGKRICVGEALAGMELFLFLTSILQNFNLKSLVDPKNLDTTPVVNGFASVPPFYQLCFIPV

The target of the first assay is Cytochrome P450 2C19 (Homo sapiens) (UniProt P33261). Briefly: Cytochrome P450 Family 2 Subfamily C Member 19 (CYP2C19) small molecule antagonists: luciferase reporter qHTS assay (AID 1671197). Note: nearly all actives have a fitted effect of over 65% in size. To be noted: P450-Glo CYP2C19 enzyme, luciferin luminescence, 1 h; series mostly up to 52.9 µM. An outline of the steps: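 Luminescent readout of CYP2C19 activity: luciferin product detected 20 min after adding detection reagent. Before that, compound and enzyme-substrate mix preincubated 10 min at room temperature; NADPH-regenerating system started a 1 h, 37C reaction. Ketoconazole as positive control.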
Chain of Cytochrome P450 2C19 (Homo sapiens) (P33261 whole entry, looked up): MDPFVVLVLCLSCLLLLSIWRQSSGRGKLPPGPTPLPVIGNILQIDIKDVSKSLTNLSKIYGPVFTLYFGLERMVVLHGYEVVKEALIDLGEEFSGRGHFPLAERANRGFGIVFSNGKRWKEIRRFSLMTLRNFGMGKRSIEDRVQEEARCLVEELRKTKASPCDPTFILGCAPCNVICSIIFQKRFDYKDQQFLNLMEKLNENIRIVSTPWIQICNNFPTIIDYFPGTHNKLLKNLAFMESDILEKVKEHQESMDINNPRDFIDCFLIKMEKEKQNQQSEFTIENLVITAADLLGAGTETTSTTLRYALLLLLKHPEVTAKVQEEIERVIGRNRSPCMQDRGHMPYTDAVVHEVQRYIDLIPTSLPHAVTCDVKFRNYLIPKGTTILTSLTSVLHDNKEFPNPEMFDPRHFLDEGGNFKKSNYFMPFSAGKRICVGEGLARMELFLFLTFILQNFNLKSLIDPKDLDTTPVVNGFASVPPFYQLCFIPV
In general terms: A reporter such as luciferase makes a cellular process visible.
Consider `CCC(=O)C1CC(C(C)C)CC=C1C` (centres undefined), for which the Potency was 35.6 µM (active). With `O=C1Cc2ccccc2N1c1c(Cl)cccc1Cl`, the Potency was 11.2 µM (active). With `CCC(C)(C)OC`, the Potency entry is “inactive”. Consider `COc1ccccc1Oc1c(NS(=O)(=O)c2ccc(C(C)(C)C)cc2)nc(-c2ncccn2)nc1OCCO`, for which the Potency result was “inactive”. For `OC[C@H]1O[C@@H](n2cnc3c(=S)nc[nH]c32)[C@H](O)[C@@H]1O`, the Potency is 7.76 µM (active). As to `CCCCCCCCN`, the Potency entry is “inactive”. As for `C=C/C(C)=C/C/C=C(\C)CCC=C(C)C`, the Potency was 31.7 µM (active). For the compound `CCCCCCNC(=O)n1cc(F)c(=O)[nH]c1=O`, the Potency was 34.7 µM (active). `Nc1nc2ccc([N+](=O)[O-])cc2s1`: the Potency was 35.6 µM (active). Still for that read-out and setting: in the case of `CCOc1cccc(-n2cc(C(=O)N3CCN(c4cc(C(=O)O)c5ccccc5c4)CC3)nc2-c2ccc(C)cc2)c1` it was 53.8 µM (active); in that of `Oc1cccc(O)c1O`, 70.4 µM (active); in that of `O=C(CCc1ccc(O)cc1)c1c(O)cc(O)cc1O`, 40.8 µM (active). Turning to `CNC(=O)c1cnn(-c2nc(N)c3ncn([C@@H]4O[C@H](CO)[C@@H](O)[C@H]4O)c3n2)c1`, the Potency result was “inactive”.

`Cc1cc(O)c(C)c(C)c1O`: the Potency entry is “inactive”. Take `COc1cc(N)c(Cl)cc1C(=O)NC1CCN(CCCOc2ccc(F)cc2)CC1OC` (centres undefined): the Potency was 15.5 µM (active). Regarding `CN(C)CCN1C(=O)c2ccccc2N(C)c2ccccc21`, the Potency entry is “inactive”. For `CCCCCCCCCI`, the Potency entry is “inactive”. For `CCOc1ccccc1O[C@H](c1ccccc1)[C@H]1CNCCO1`, the Potency entry is “inactive”.

The target of another assay is Cytochrome P450 2C9 (Homo sapiens) (UniProt P11712). Briefly: Cytochrome P450 Family 2 Subfamily C Member 9 (CYP2C9) small molecule antagonists: luciferase reporter qHTS assay (AID 1671198). Note: nearly all actives have a fitted effect of over 50% in size. Conditions: P450-Glo CYP2C9 enzyme assay, luciferin luminescence; series mostly up to 115 µM. An outline of the steps:
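Enzyme-substrate mix preincubated with compound 10 min at room temperature; reaction started with NADPH regeneration solution, 1 h 37C. Luminescent luciferin product read after 20 min detection reagent.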
For the compound `CCCCCC[C@@H](O)C/C=C\CCCCCCCC(=O)OCC(O)CO` (some centres undefined), the Potency was 11.2 µM (active). Consider `O=C1Cc2ccccc2N1c1c(Cl)cccc1Cl`, for which the Potency was 35.6 µM (active). In the case of `CCC(C)(C)OC`, the Potency entry is “inactive”. For `OC[C@H]1O[C@@H](n2cnc3c(=S)nc[nH]c32)[C@H](O)[C@@H]1O`, the Potency is 13.8 µM (active). In the case of `C=C/C(C)=C/C/C=C(\C)CCC=C(C)C`, the Potency was 31.7 µM (active). For `CCCCCCNC(=O)n1cc(F)c(=O)[nH]c1=O`, the Potency was 15.5 µM (active). On the same count and under the same terms, the same measure for `O=C1c2ccccc2C(=O)c2c(O)c(O)cc(O)c21`: 63.3 µM (active); for `O=C(O)CCCCCCCCCCCBr`: “inactive”; for `CCOc1cccc(-n2cc(C(=O)N3CCN(c4cc(C(=O)O)c5ccccc5c4)CC3)nc2-c2ccc(C)cc2)c1`: 67.7 µM (active). On to `OC1(c2ccccc2)CCNCC1`, for which the Potency result was “inactive”. Still for that read-out and setting: in the case of `CC1CC(OC(=O)C(O)c2ccccc2)CC(C)(C)N1C` (centres undefined) it was “inactive”. On the same count and under the same terms, in the case of `CC(C)(O)c1ccc(CNC(=O)c2cccnc2Oc2ccc3nonc3c2)cc1` it was 25.2 µM (active); in that of `CC1(C)O[C@@H]2C[C@H]3[C@@H]4C[C@H](F)C5=CC(=O)C=C[C@]5(C)[C@H]4[C@@H](O)C[C@]3(C)[C@]2(C(=O)CO)O1`, “inactive”. As to `CNC(=O)c1cnn(-c2nc(N)c3ncn([C@@H]4O[C@H](CO)[C@@H](O)[C@H]4O)c3n2)c1`, the Potency result was “inactive”. Turning to `C1C[C@@H]2[C@H]3CC[C@H](C3)[C@@H]2C1`, the Potency entry is “inactive”. As for `CC(=O)OCCN(CCOC(C)=O)c1ccc(N=Nc2ccc([N+](=O)[O-])cc2C#N)cc1`, the Potency is 15.9 µM (active).
